Measurements from PubChem BioAssay AID624495 (National Center for Advancing Translational Sciences (NCATS), 2012).
Records with an inconclusive call do not appear. Active and inactive are the calls of the source. Calls follow the shape of the dose curve; as a rule, active = well fitted inhibition curve with a large enough effect; inconclusive = small, poorly fitted or top-dose-only effect, or another doubt; inactive = flat fitted curve, though single readings scatter.

What follows are compounds tested against D(2) dopamine receptor (Homo sapiens) (UniProt P14416) (assay: HTS Assay for Allosteric Antagonists of the Human D2 Dopamine Receptor: SAR in D2 Beta Arrestin Assay). Settings: DiscoveRx PathHunter D2 beta-arrestin recruitment, luminescence.
Sequence of D(2) dopamine receptor (Homo sapiens) (P14416 whole entry, looked up): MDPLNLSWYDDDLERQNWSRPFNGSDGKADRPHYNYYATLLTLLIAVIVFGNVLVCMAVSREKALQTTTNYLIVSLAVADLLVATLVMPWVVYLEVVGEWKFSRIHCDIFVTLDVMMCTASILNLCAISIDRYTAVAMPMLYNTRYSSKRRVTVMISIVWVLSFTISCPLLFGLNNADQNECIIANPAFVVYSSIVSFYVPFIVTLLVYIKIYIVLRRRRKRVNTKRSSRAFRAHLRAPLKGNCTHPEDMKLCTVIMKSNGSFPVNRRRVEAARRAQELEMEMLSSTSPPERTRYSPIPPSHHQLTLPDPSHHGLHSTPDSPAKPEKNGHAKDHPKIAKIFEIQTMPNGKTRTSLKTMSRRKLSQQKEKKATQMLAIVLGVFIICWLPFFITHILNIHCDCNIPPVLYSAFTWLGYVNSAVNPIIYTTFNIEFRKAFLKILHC
From the text: There is great interest in identifying small molecule ligands for G-protein coupled receptors (GPCRs) as nearly 50% of all FDA-approved drugs target these important receptor proteins. […] Amongst the dopamine receptors (DARs), the D2 is arguably one of the most validated drug targets in neurology and psychiatry. For instance, all receptor-based antiparkinsonian drugs primarily work via stimulating the D2 DAR, whereas all FDA-approved antipsychotic agents are antagonists of this receptor. The D2 DAR is also therapeutically targeted in other disorders such as restless legs syndrome, tardive dyskinesia, Tourette's syndrome, and hyperprolactinemia. […] This is an orthogonal assay to test the lead compounds against the D2 receptor, using a beta arrestin assay. NIH Molecular Libraries Probe Production Network [MLPCN] NIH Chemical Genomics Center [NCGC] Grant: NS0676421 PI Name: David Sibley, National Institutes of Neurological Disorders and Stroke
DiscoveRx D2 cells were thawed from frozen stock and seeded at 2,100 cells/ 3 uL/well media (DiscoveRx Plating Reagent 2) with MultiDrop Combi dispenser (Thermo Scientific, Logan, UT) onto white tissue culture treated 1536-well Aurora plates (Brooks Automation, Chelmsford, MA) and allowed to attach overnight at 37 deg C, 5% CO2. Next, 23 nL/well of compound solutions in DMSO were added with a pintool transfer (Kalypsis, San Diego, CA). As the positive control, 1 uL/well dopamine (EC100, 57 uM final concentration) diluted in buffer (HBSS + 10 mM HEPES + SMB + 0.1% Tween-20) was dispensed to 1 column of each plate. The rest of the plate was dispensed with buffer only, 1 uL/well as well. The cells were stimulated by compounds or dopamine control for 90 minutes at 37 deg C, 5% CO2, after which 1.5 ul/well of DiscoveRx detection reagent was added with BioRAPTR FRD dispenser. The detection reagent was prepared by mixing of Galacton Star Substrate, Emerald II solution and PathHunter buffer (supplied by the assay kit) together at 1:5:19 proportion accordingly just prior to dispensing. The plates were incubated at ambient temperature for 1 hour and then the luminescent signal was read on ViewLux plate reader (PerkinElmer, Waltham, MA).

Potency, active:
CCN1C(=O)c2ccccc2[S@](=O)c2ccc(C(=O)N[C@H](C)c3ccc(Br)cc3)cc21 1290 nM
CCN1C(=O)c2ccccc2[S@](=O)c2ccc(C(=O)NCc3ccc(C#N)cc3)cc21 257 nM
CN1C(=O)c2ccccc2[S@](=O)c2ccc(C(=O)NCCN3CCCC3)cc21 363 nM
CN1C(=O)c2ccccc2[S@](=O)c2ccc(C(=O)NCc3ccc(Br)cc3)cc21 1020 nM
CN1C(=O)c2ccccc2[S@](=O)c2ccc(C(=O)NCCc3cccs3)cc21 725 nM
CCN1C(=O)c2ccccc2[S@](=O)c2ccc(C(=O)NCc3ccc(F)cc3)cc21 576 nM
CCN1C(=O)c2ccccc2[S@](=O)c2ccc(C(=O)N[C@H](C)c3ccc4ccccc4c3)cc21 2890 nM
CCN1C(=O)c2ccccc2[S@](=O)c2ccc(C(=O)NCc3ccc(OC)cc3)cc21 1150 nM
CN1C(=O)c2ccccc2S(=O)c2ccc(C(=O)NCCc3cccs3)cc21 (configuration not stated) 913 nM
CCN1C(=O)c2ccccc2S(=O)c2ccc(C(=O)NCc3ccc(OC)cc3)cc21 (configuration not stated) 2890 nM
CN1C(=O)c2ccccc2[S@](=O)c2ccc(C(=O)NCc3cccnc3)cc21 2890 nM
CN1C(=O)c2ccccc2[S@](=O)c2ccc(C(=O)NCc3ccc(Cl)cc3)cc21 2890 nM
